# Laboratory results: PubChem BioAssay
# Activity calls are given as the source filed them. Unless noted, no rule for the calls is given here.
# Key:
# [1] = A549 cell viability effects, profiling panel, calcein-AM fluorescence, 48 h, basal (AID 1162); conditions: higher = more signal; also: test concentration not given here
# [2] = adipocyte viability effects, profiling panel, cell-based, 3T3-L1 adipocytes, calcein-AM fluorescence, 48 h, basal (AID 1163); conditions: 3T3-L1 adipocytes viability, higher = more signal; also: test concentration not given here
# [3] = HepG2 cell viability effects, profiling panel, calcein-AM fluorescence, 48 h, basal (AID 1164); conditions: higher = more signal; also: test concentration not given here
# [4] = MM1S cell viability effects, profiling panel, calcein-AM fluorescence, 48 h, basal (AID 1165); conditions: higher = more signal;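 also: viability of MM1S multiple myeloma cells under basal unstimulated conditions; test concentration not given here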
# [5] = basal RPMI8226 viability, no added stimulus, profiling panel, cell-based, calcein-AM fluorescence, 48 h, PK04 Diversity Set (AID 1166); conditions: RPMI8226 myeloma viability, higher = more signal;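 also: cells grown under basal conditions without added stimulus; test concentration not given here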
# [6] = basal HepG2 mitochondrial membrane potential changes, profiling panel, cell-based, JC-1 fluorescence, 24 h, 100 nL compound (AID 1167); conditions: higher = more signal; also: test concentration not given here
# [7] = basal 3T3-L1 adipocyte mitochondrial potential changes, profiling panel, cell-based, JC-1 fluorescence, 3T3-L1 adipocytes, 24 h, 100 nL compound (AID 1168); conditions: JC-1 mitochondrial fluorescence, higher = more signal, called active from +8 up or from −8 down; also: test concentration not given here
# [8] = basal RPMI8226 mitochondrial membrane potential changes, profiling panel, cell-based, JC-1 fluorescence, 24 h, 100 nL compound (AID 1169); conditions: RPMI8226 myeloma, JC-1 mitochondrial potential fluorescence, higher = more signal; also: test concentration not given here
# [9] = basal MM1S mitochondrial membrane potential changes, profiling panel, cell-based, JC-1 fluorescence, 24 h, 100 nL compound (AID 1170); conditions: higher = more signal; also: test concentration not given here
# [10] = A549 lung cancer cell viability effects, profiling panel, resazurin fluorescence, 24 h, PK04 Diversity Set (AID 1171); conditions: higher = more signal, called active from +8 up or from −8 down; also: test concentration not given here
# [11] = HepG2 liver cancer cell viability effects, profiling panel, resazurin fluorescence, 24 h, PK04 Diversity Set (AID 1172); conditions: higher = more signal; also: test concentration not given here
# [12] = basal S. cerevisiae growth modulation, no modifier, primary screen, OD600, strain BY4716, 24 h, basal condition (AID 1173); conditions: OD600, 24 h, higher = more signal, called active from +8 up or from −8 down
# [13] = MM1S myeloma cell viability, profiling panel, resazurin fluorescence, basal, 24 h, PK04 Diversity Set (AID 1174); conditions: higher = more signal, called active from +8 up or from −8 down;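 also: MM1S multiple myeloma cell line; test concentration not given here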
# [14] = biological target: Dihydroorotate dehydrogenase (quinone), mitochondrial (Plasmodium falciparum (isolate 3D7)) (UniProt Q08210); assay: PfDHODH enzyme inhibitors, primary screen, biochemical, C-terminal His tag, absorbance 600 nm (AID 1175); conditions: DCIP absorbance 600 nm, higher = more signal, called active from +8 up or from −8 down;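 also: recombinant parasite enzyme with a five histidine tag at its C terminus; test concentration not given here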
# Dihydroorotate dehydrogenase (quinone), mitochondrial (Plasmodium falciparum (isolate 3D7)), sequence (Q08210 whole entry, looked up): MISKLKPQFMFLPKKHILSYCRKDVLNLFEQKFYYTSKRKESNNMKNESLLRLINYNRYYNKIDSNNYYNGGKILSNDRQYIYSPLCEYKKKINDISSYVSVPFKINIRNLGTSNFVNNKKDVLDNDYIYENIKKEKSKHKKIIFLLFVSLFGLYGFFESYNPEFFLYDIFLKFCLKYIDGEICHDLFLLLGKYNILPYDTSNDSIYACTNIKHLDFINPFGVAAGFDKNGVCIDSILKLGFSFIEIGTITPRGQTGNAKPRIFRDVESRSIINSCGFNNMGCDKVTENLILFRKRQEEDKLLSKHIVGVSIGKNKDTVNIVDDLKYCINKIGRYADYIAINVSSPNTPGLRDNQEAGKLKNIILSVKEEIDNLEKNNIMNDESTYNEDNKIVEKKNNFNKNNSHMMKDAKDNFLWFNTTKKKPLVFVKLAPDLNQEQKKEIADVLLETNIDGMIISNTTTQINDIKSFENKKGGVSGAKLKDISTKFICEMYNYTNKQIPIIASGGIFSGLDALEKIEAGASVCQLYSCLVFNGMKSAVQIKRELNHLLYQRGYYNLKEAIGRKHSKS
# [15] = P. aeruginosa biofilm formation inhibitors, primary screen, strain PAO1, LB-PBS medium, absorbance 600 nm (AID 1176); also: test concentration not given here; conditions: P. aeruginosa PAO1 growth/biofilm, A600, 12 h; higher = more signal
# [16] = S. cerevisiae RM11-1a growth modifiers, primary screen, strain RM11-1a, OD600, basal, 24 h (AID 1177); conditions: OD600, 24 h, higher = more signal, called active from +8 up or from −8 down;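 also: cultures grown under basal conditions with no added stressor; test concentration not given here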
# [17] = E. coli acrAB mutant growth effects, primary screen, E. coli filamentation inducers, strain DRC39, OD650, 24 h (AID 1178); conditions: higher = more signal, called active from +8 up or from −8 down;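 also: growth measured as culture turbidity by optical density at 650 nm; test concentration not given here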
# [18] = E. coli acrAB mutant growth effects, primary screen, E. coli filamentation inducers, strain DRC39, OD650, 48 h (AID 1179);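 also: screen aims at cell division blockers that make cells filament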; conditions: E. coli DRC39 delta-acrAB growth, higher = more signal, called active from +8 up or from −8 down
# [19] = RPMI8226 myeloma cell viability, profiling panel, resazurin fluorescence, basal, 24 h, PK04 Diversity Set (AID 1180); conditions: higher = more signal;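 also: RPMI8826 multiple myeloma cell line at 5000 cells per well; test concentration not given here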
# [20] = biological target: E3 ubiquitin-protein ligase XIAP (Homo sapiens) (UniProt P98170); assay: XIAP binders, primary screen, biophysical, small-molecule microarray, fluorescence 635 nm (AID 1181); conditions: small-molecule microarray binding, higher = more signal;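 also: score merges 667 nm emission and signal to noise over triplicate slides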
# E3 ubiquitin-protein ligase XIAP (Homo sapiens), sequence (P98170 whole entry, looked up): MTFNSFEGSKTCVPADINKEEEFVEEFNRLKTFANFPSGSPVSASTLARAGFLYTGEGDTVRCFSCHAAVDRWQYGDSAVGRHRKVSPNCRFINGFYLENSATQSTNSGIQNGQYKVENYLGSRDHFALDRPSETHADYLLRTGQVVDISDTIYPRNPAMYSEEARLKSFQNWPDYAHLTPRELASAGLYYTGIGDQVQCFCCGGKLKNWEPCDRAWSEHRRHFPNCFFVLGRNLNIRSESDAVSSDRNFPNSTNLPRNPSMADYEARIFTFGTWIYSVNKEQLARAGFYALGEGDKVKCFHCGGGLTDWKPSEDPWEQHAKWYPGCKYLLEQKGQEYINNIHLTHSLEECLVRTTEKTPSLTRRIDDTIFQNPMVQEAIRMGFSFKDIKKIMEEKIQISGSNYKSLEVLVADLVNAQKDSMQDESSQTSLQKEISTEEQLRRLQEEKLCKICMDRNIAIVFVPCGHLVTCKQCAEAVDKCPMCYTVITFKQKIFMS
SMILES,z-score [1],z-score [2],z-score [3],z-score [4],z-score [5],z-score [6],z-score [7],z-score [8],z-score [9],z-score [10],z-score [11],z-score [12],z-score [13],composite z-score [14],z-score [15],z-score [16],z-score [17],z-score [18],z-score [19],composite z-score [20]
COc1cc(OC)c(C(O)C2C=CC3C(=O)N(C)C(=O)C3N2NC(=O)OC(C)(C)C)cc1Br (stereo not given),0.521,-0.23,0.25,-0.591,0.442,-1.05,-0.0401 (inactive),0.0442,1.18,-0.503 (inactive),-1.88,-5.3 (inactive),-0.652 (inactive),0.985 (inactive),0.683 (inactive),1.18 (inactive),-0.143 (inactive),-0.376 (inactive),-0.34,0.677
[N-]=[N+]=NCc1ccccc1C[C@@]1(C(=O)N2CCOCC2)N=C(c2ccc(OCCCO)cc2)O[C@@H]1c1ccccc1,-1.99,1.69,-1.7,-3.43,-4.4,-0.801,0.86 (inactive),-1.25,-1.12,-1.32 (inactive),-0.932,-2.93 (inactive),-4.83 (inactive),0.192 (inactive),0.593 (inactive),-0.0165 (inactive),0.834 (inactive),-0.274 (inactive),-4.29,0.284
CN(C)C(=O)C1N=C(c2ccc(OCCCO)cc2)N(c2ccccc2)O1 (stereo not given),0.676,-0.214,0.411,0.237,-0.254,0.261,0.756 (inactive),-0.0214,-0.911,0.304 (inactive),0.244,-1.29 (inactive),0.689 (inactive),-1.01 (inactive),-0.841 (inactive),0.353 (inactive),1.16 (inactive),1.56 (inactive),0.271,-0.181
[N-]=[N+]=Nc1ccccc1[C@H]1OC(c2ccc(OCCCO)cc2)=N[C@@]1(CCS(=O)(=O)c1ccccc1)C(=O)NCCN1CCOCC1,0.101,-0.223,0.0355,-0.387,-0.161,0.816,-0.374 (inactive),0.184,-0.691,1.22 (inactive),0.3,-0.378 (inactive),0.131 (inactive),0.467 (inactive),0.537 (inactive),0.0557 (inactive),-0.259 (inactive),-0.264 (inactive),0.291,0.177
O=C1N(Cc2ccccc2)Cc2ccccc2[C@@H]2OC(c3ccc(OCCCO)cc3)=N[C@]12CCS(=O)(=O)c1ccccc1,0.589,-1.46,0.151,-1.25,-1.08,-0.565,0.676 (inactive),-1.14,-0.156,0.403 (inactive),-0.121,0.691 (inactive),-0.772 (inactive),0.094 (inactive),1.91 (inactive),2.33 (inactive),0.153 (inactive),-0.286 (inactive),-0.849,-0.144
COCCCNC(=O)[C@@]1(Cc2ccccc2N=[N+]=[N-])COC(c2ccc(OCCCO)cc2)=N1,0.552,-0.707,0.815,-0.919,-0.0778,0.796,0.156 (inactive),-0.408,-1.21,0.992 (inactive),0.677,-1.68 (inactive),-0.583 (inactive),0.962 (inactive),-0.76 (inactive),0.483 (inactive),0.349 (inactive),0.746 (inactive),0.895,0.0049
COC(=O)c1c2oc(c1C(=O)OC)C(=O)N(C)Cc1cn(nn1)C[C@H](Cc1ccccc1)NC(=O)N[C@H](CO)CC2,-0.145,0.129,-0.0951,0.273,-0.743,-0.649,-0.164 (inactive),0.256,-0.31,-0.213 (inactive),-0.356,0.415 (inactive),-0.286 (inactive),0.31 (inactive),0.0914 (inactive),1.2 (inactive),-0.499 (inactive),-0.913 (inactive),-0.139,-0.0559
COC(=O)[C@@]1(Cc2ccc(F)cc2)[C@H]2c3cc(C(=O)N(C)C)n(Cc4cc(F)cc5c4OCOC5)c3C[C@H]2CN1C(=O)c1ccccc1,0.217,0.572,0.607,-1.25,-1.9,1.76,-0.737 (inactive),-0.74,-0.942,-1.8 (inactive),-0.933,0.434 (inactive),-1.73 (inactive),-0.954 (inactive),0.728 (inactive),-0.341 (inactive),-0.462 (inactive),0.164 (inactive),-2.74,0.476
O=C1O[C@@H](c2ccccc2)[C@@H](c2ccccc2)N2[C@@H](c3ccccc3OCCO)[C@]3(C(=O)Nc4ccc(C#CCCO)cc43)[C@@H](C(=O)N3CCCCCCC3)[C@H]12,0.22,0.251,0.717,-1.68,-4.14,0.548,0.363 (inactive),-1.11,-1.63,-0.184 (inactive),0.29,0.355 (inactive),-1.91 (inactive),-0.452 (inactive),1.26 (inactive),0.753 (inactive),-0.291 (inactive),0.321 (inactive),-4.5,2.45
